In PubChem BioAssay AID1159580 (chemical genetic matrix, 2015):
Out of some 5,500 compounds screened, about 2,000 (36%) were called active. Inconclusive results (about 18%) are left out. No stated cut-off is given here; in the data, active means normalized growth mostly below about 0.91 (no sharp cut-off); inconclusive means no clear call, values can overlap the other calls; inactive means mostly above about 0.92. The list shows a part of the results.

Assay: chemical genetic growth profiling, strain panel (AID 1159580);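 further: tested at 20 µM; growth read once vehicle control cultures reached saturation at 30 °C; 1 = growth at the plate median or of vehicle wells; lower values mean less growth of the strain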
Conditions: growth OD

Measured: normalized growth

COC(=O)c1c(OC)cc2c(c1C)Oc1c(Cl)c(O)c(Cl)c(C)c1C(=O)O2
inactive: S. cerevisiae deletion strains, locus YJR075W, strain HOC1, active compounds read low 0.893 | S. cerevisiae deletion strains, locus YKL009W, strain mrt4, active compounds read low 0.975 | S. cerevisiae deletion strains, locus YKL068W, active compounds read low 0.976 | S. cerevisiae deletion strains, locus YKL085W, strain MDH1 (second series), active compounds read low 0.979 | S. cerevisiae deletion strains, locus YKL085W, strain MDH1, active compounds read low 0.979 | S. cerevisiae deletion strains, locus YKL160W, strain elf1, active compounds read low 0.993 | S. cerevisiae deletion strains, locus YKR001C, strain vps1, active compounds read low 0.949 | S. cerevisiae deletion strains, locus YKR026C, strain gcn3, active compounds read low 0.977 | S. cerevisiae deletion strains, locus YKR091W, strain srl3, active compounds read low 0.986 | S. cerevisiae deletion strains, locus YLL001W, strain dnm1, active compounds read low 0.979 | S. cerevisiae deletion strains, locus YLL026W, active compounds read low 0.983 | S. cerevisiae deletion strains, locus YLL041C, strain sdh2, active compounds read low 0.978 | S. cerevisiae deletion strains, locus YLR027C, strain aat2, active compounds read low 0.991 | S. cerevisiae deletion strains, locus YLR039C, strain RIC1, active compounds read low 0.796 | S. cerevisiae deletion strains, locus YLR058C, strain SHM2, active compounds read low 0.919 | S. cerevisiae deletion strains, locus YLR102C, strain apc9, active compounds read low 0.927 | S. cerevisiae deletion strains, locus YLR113W, strain HOG1, active compounds read low 0.968 | S. cerevisiae deletion strains, locus YLR221C, strain rsa3, active compounds read low 0.982 | S. cerevisiae deletion strains, locus YLR258W, strain gsy2, active compounds read low 0.992 | S. cerevisiae deletion strains, locus YLR262C, strain YPT6 (second series), active compounds read low 0.927 | S. cerevisiae deletion strains, locus YLR262C, strain YPT6, active compounds read low 0.795 | S. cerevisiae deletion strains, locus YLR268W, strain sec22, active compounds read low 0.905 | S. cerevisiae deletion strains, locus YLR320W, strain mms22, active compounds read low 0.964 | S. cerevisiae deletion strains, locus YLR330W, strain CHS5, active compounds read low 0.929 | S. cerevisiae deletion strains, locus YLR342W, strain FKS1 (second series), active compounds read low 0.927 | S. cerevisiae deletion strains, locus YLR342W, strain FKS1, active compounds read low 0.986 | S. cerevisiae deletion strains, locus YLR357W, strain rsc2, active compounds read low 1.05 | S. cerevisiae deletion strains, locus YLR370C, strain arc18, active compounds read low 0.984 | S. cerevisiae deletion strains, locus YLR371W, strain rom2, active compounds read low 0.976 | S. cerevisiae deletion strains, locus YLR384C, strain iki3, active compounds read low 0.994 | S. cerevisiae deletion strains, locus YLR418C, strain cdc73, active compounds read low 0.863 | S. cerevisiae deletion strains, locus YML016C, strain PPZ1, active compounds read low 0.936 | S. cerevisiae deletion strains, locus YML032C, strain rad52, active compounds read low 0.96 | S. cerevisiae deletion strains, locus YML120C, strain ndi1, active compounds read low 0.973 | S. cerevisiae deletion strains, locus YML124C, strain tub3, active compounds read low 0.945 | S. cerevisiae deletion strains, locus YMR058W, strain fet3, active compounds read low 0.982 | S. cerevisiae deletion strains, locus YMR078C, strain ctf18, active compounds read low 0.935 | S. cerevisiae deletion strains, locus YMR125W, strain sto1, active compounds read low 1.01 | S. cerevisiae deletion strains, locus YMR129W, active compounds read low 1.01 | S. cerevisiae deletion strains, locus YMR205C, strain PFK2, active compounds read low 0.989 | S. cerevisiae deletion strains, locus YMR223W, strain ubp8, active compounds read low 0.947 | S. cerevisiae deletion strains, locus YMR231W, strain pep5, active compounds read low 0.993 | S. cerevisiae deletion strains, locus YMR307W, strain GAS1, active compounds read low 0.869 | S. cerevisiae deletion strains, locus YNL067W, strain RPL9B, active compounds read low 0.895 | S. cerevisiae deletion strains, locus YNL071W, strain lat1, active compounds read low 0.982 | S. cerevisiae deletion strains, locus YNL128W, strain TEP1, active compounds read low 0.89 | S. cerevisiae deletion strains, locus YNL153C, strain GIM3, active compounds read low 0.909 | S. cerevisiae deletion strains, locus YNL183C, strain NPR1, active compounds read low 0.9 | S. cerevisiae deletion strains, locus YNL209W, strain ssb2, active compounds read low 0.996 | S. cerevisiae deletion strains, locus YNL233W, strain BNI4, active compounds read low 0.938 | S. cerevisiae deletion strains, locus YNL248C, strain rpa49, active compounds read low 1.02 | S. cerevisiae deletion strains, locus YNL250W, strain rad50, active compounds read low 0.986 | S. cerevisiae deletion strains, locus YNL271C, strain bni1, active compounds read low 0.985 | S. cerevisiae deletion strains, locus YNL298W, strain CLA4, active compounds read low 0.977 | S. cerevisiae deletion strains, locus YNL322C, strain KRE1 (second series), active compounds read low 0.997 | S. cerevisiae deletion strains, locus YNL322C, strain KRE1, active compounds read low 0.937 | S. cerevisiae deletion strains, locus YNR049C, strain mso1, active compounds read low 0.994 | S. cerevisiae deletion strains, locus YNR052C, strain pop2, active compounds read low 0.948 | S. cerevisiae deletion strains, locus YOL006C, strain TOP1, active compounds read low 0.757 | S. cerevisiae deletion strains, locus YOL012C, strain htz1 0.865 | S. cerevisiae deletion strains, locus YOL147C, strain pex11, active compounds read low 0.946 | S. cerevisiae deletion strains, locus YOR001W, strain rrp6, active compounds read low 1.01 | S. cerevisiae deletion strains, locus YOR061W, strain CKA2, active compounds read low 0.892 | S. cerevisiae deletion strains, locus YOR069W, strain VPS5, active compounds read low 0.953 | S. cerevisiae deletion strains, locus YOR070C, strain gyp1, active compounds read low 0.984 | S. cerevisiae deletion strains, locus YOR080W, strain dia2, active compounds read low 0.992 | S. cerevisiae deletion strains, locus YOR083W, strain WHI5, active compounds read low 0.997 | S. cerevisiae deletion strains, locus YOR106W, strain vam3, active compounds read low 1.01 | S. cerevisiae deletion strains, locus YOR136W, strain idh2, active compounds read low 0.943 | S. cerevisiae deletion strains, locus YOR144C, strain elg1, active compounds read low 0.947 | S. cerevisiae deletion strains, locus YOR184W, strain ser1, active compounds read low 0.918 | S. cerevisiae deletion strains, locus YOR231W, strain MKK1, active compounds read low 0.927 | S. cerevisiae deletion strains, locus YOR265W, strain rbl2, active compounds read low 0.989 | S. cerevisiae deletion strains, locus YOR270C, strain vph1, active compounds read low 0.927 | S. cerevisiae deletion strains, locus YOR290C, strain snf2, active compounds read low 0.995 | S. cerevisiae deletion strains, locus YOR316C, strain cot1, active compounds read low 0.933 | S. cerevisiae deletion strains, locus YPL051W, strain arl3, active compounds read low 0.98 | S. cerevisiae deletion strains, locus YPL055C, strain LGE1, active compounds read low 0.864 | S. cerevisiae deletion strains, locus YPL078C, strain atp4, active compounds read low 0.982 | S. cerevisiae deletion strains, locus YPL106C, strain sse1, active compounds read low 1.03 | S. cerevisiae deletion strains, locus YPL240C, strain hsp82, active compounds read low 0.979 | S. cerevisiae deletion strains, locus YPL256C, strain CLN2, active compounds read low 0.938 | S. cerevisiae deletion strains, locus YPR119W, strain clb2, active compounds read low 0.937 | S. cerevisiae deletion strains, locus YPR141C, strain kar3, active compounds read low 0.968 | S. cerevisiae deletion strains, locus YPR167C, strain met16, active compounds read low 0.927 | S. cerevisiae deletion strains, strain wtn01, active compounds read low 0.936 | S. cerevisiae strains, strain wild type, active compounds read low 0.915
active: S. cerevisiae deletion strains, locus YKL190W, strain CNB1, active compounds read low 0.911 | S. cerevisiae deletion strains, locus YMR263W, strain SAP30, active compounds read low 0.882 | S. cerevisiae deletion strains, locus YNL307C, strain MCK1, active compounds read low 0.838 | S. cerevisiae deletion strains, locus YPL241C, strain CIN2, active compounds read low 0.913 | S. cerevisiae deletion strains, locus YPR163C, strain tif3, active compounds read low 0.901
